TDP1 cell CPT: growth inhibition of DT40 Tdp1-/-;hTDP1 cells with camptothecin (screen for TDP1 inhibitors); 12% of 420,000 active; chicken DT40 Tdp1-/-;hTDP1 cells + 20 nM CPT, ATP luminescence, 48 h; Potency, µM (highest dose often 46.2 µM), actives largely listed as inhibitors; also: nearly all actives have a fitted effect of over 55% in size
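Chicken DT40 Tdp1-/- cells complemented with human TDP1, 400 cells/well, exposed to compounds plus 20 nM camptothecin for at least 48 h at 37 C; viability read as ATP content by CellTiter-Glo luminescence.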
IL-1B inflam inh: inflammasome signaling inhibition, IL-1 beta readout. activity change, % at 57.5 µM. AID 743279. THP-1 LPS/ATP IL-1B secretion, AlphaLISA, 16 h; stronger effect = lower value. 4.7% of 360,000 active; in the data active = activity change below about -50%; inconclusive = mostly about -30% to -49%
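Secreted IL-1B measured by AlphaLISA bead assay after 16 h compound exposure of THP-1 cells; compounds (final up to 57.5 uM) added 1 h before LPS (250 ng/mL) and ATP (1.25 mM) stimulation; lower signal means less secretion.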
HepG2 tox: HepG2 cytotoxicity, counter-screen for TGF-b inhibitors. HepG2 CAGA-GFP viability, ATP luminescence, 18 h. Potency, µM (series often up to 46.1 µM), most hits filed as cytotoxic. 0.76% of 410,000 active
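HepG2 CAGA-GFP cells (1000/well, DMEM with 1% FBS) received compound, then TGF-beta at 500 pg/mL final, and were incubated 18 hours at 37 degrees C. Viability was read by CellTiter-Glo luminescence. Media-only wells were set as complete cell-killing and DMSO as no toxicity.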
TDP1 cell noCPT: qHTS for Inhibitors of human tyrosyl-DNA phosphodiesterase 1 (TDP1): qHTS in cells in absence of CPT; Potency, µM (doses to about 46.2 µM), actives largely listed as inhibitors; 15% of 420,000 active; DT40 Tdp1-/- hTDP1 cells, no CPT, ATP luminescence, 48 h; AID 686978, 2013; also: nearly all actives have a fitted effect of over 55% in size
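No-CPT arm: Tdp1-/-;hTDP1 DT40 cells (400/well) plus compounds, incubated ≥48 hr at 37 °C. Readout CellTiter-Glo luminescence.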
TDP1 inh: blocks human tyrosyl-DNA phosphodiesterase 1. Potency, µM (series often up to 130 µM), actives largely listed as inhibitors. AID 485290. Q9NUW8. recombinant TDP1, AlphaScreen DNA substrate cleavage. 0.28% of 350,000 active; also: nearly all actives have a fitted effect of over 40% in size
Target sequence (Q9NUW8 whole entry, looked up): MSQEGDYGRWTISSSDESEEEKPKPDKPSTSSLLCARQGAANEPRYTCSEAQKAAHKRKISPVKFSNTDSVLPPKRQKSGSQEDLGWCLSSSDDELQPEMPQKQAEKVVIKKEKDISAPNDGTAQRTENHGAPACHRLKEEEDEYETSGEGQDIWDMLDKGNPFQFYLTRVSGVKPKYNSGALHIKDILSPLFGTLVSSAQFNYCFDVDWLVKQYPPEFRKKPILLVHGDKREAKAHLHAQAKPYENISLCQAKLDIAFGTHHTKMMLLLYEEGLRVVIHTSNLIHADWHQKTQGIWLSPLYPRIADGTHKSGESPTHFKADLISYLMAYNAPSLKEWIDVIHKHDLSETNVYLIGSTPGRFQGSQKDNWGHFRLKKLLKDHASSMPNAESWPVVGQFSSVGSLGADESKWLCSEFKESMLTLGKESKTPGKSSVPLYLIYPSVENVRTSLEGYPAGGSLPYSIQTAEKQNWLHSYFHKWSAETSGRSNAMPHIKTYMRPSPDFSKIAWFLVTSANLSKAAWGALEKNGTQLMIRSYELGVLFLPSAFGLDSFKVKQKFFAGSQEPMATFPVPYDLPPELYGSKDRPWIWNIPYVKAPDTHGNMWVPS
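Tdp1 1 nM final; 15 min RT w/ cpd; substrate 15 nM, 5 min; beads 10 ug/ml, 10 min; AlphaScreen read. Neg ctrl: no enzyme.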
TGFb inhibitor: TGF-b pathway inhibition; HepG2 CAGA-GFP TGF-b/SMAD3 reporter, GFP fluorescence, 18 h; TGF-beta stimulated, 500 pg/mL final; Potency, µM (series often up to 46.1 µM), hits mostly inhibitors; 1.2% of 410,000 active; AID 588855; also: nearly all actives have a fitted effect of over 65% in size
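Smad-responsive CAGA-GFP expression was quantified in HEPG2 cells exposed to compounds and 500 pg/mL final TGF-beta for 18 h at 37 degrees C; unstimulated wells defined full inhibition.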
A number is an active result; n = inactive; u = inconclusive; x = not tested or not shown; [ ] = dose if it differs, or a comment. Sampled rows, rich in hits. Any-hit rate of the full collection: about 18%. Unless noted, calls follow the shape of the dose curve; as a rule, active = well fitted curve in the direction sought with a large enough effect; inconclusive = small, poorly fitted or top-dose-only effect, or another doubt; inactive = no such curve, though single readings can be large; an effect the other way counts as inactive or inconclusive.

SMILES	TDP1 cell CPT	IL-1B inflam inh	HepG2 tox	TDP1 cell noCPT	TDP1 inh	TGFb inhibitor
CCN(CC)C(=O)C1=C(C)N(Cc2ccc(OC)cc2)C(=O)C(CC(=O)NCCCN(C)C)C1 (stereo not drawn)	n	n	n	n	x	n
Cc1ccccc1-c1cc2nc(NCCCN(C)C)n(C)c(=O)c2s1	u	-81	n	u	x	n
CC1(C(=O)Nc2cccc3ccccc23)CCN1C(=O)C1(c2ccccc2)CCCC1 (stereo not drawn)	u	n	n	18µM	x	n
CC(=O)OCC=C1CCC2C3CCC4=CC(=O)CCC4(C)C3C(O)CC12C (stereo not drawn)	12µM	n	n	12µM	x	n
COc1ccc(CNC(=O)c2cnn(-c3ncc4c(n3)-c3ccccc3CC4)c2C)cc1OC	n[9.04 µM]	x	x	n	x	x
O=C1CCCC2=C1C1(CCCCC1)N=C(Nc1nc3ccccc3s1)N2	18µM	n	n	u	n	n
COc1cc(C(=O)OCC(=O)c2cc(C)n(C)c2C)cc(OC)c1OC	25.9µM	n	n	16.4µM	n	n
CCc1c(C)nc2ncnn2c1NCCc1ccc(Cl)cc1	16µM	n	n	9.2µM	n	n
CC(C)C(=O)NC(=S)N(Cc1ccccc1)Cc1ccccc1	u	n	n	16.4µM	n	n
CC(=O)c1sc(NC(=O)c2oc3ccc(F)cc3c2C)nc1C	n	n	n	n	n	n
C/C(=N\NC(=O)C(=O)Nc1cccc(Cl)c1)c1ccncc1	12µM	n	n	7.3µM	n	n
CN(CCc1ccccc1)C(=O)c1[nH]c(C(F)(F)F)nc1-c1ccccc1	n	n	n	n	x	n
O=C(CSc1nc2c([nH]c3ccccc32)c(=O)n1-c1ccc(Cl)cc1)N1CCCC1	n	x	n	n	n	n
Cc1cc(C(C)(C)C)oc1C(=O)N(CC(=O)NC1CCCC1)c1ccc(F)cc1	u	n	n	16µM	n	u
COc1cc(OC)c(NC(=O)Cn2c(SCc3ccccc3F)nc3cccnc32)cc1Cl	n	x	n	n	n	n
CCN1CCN(S(=O)(=O)c2ccc(Oc3ccccc3OC)cc2)CC1	n	n	n	23µM	n	n
Cc1cc2c(cc3c(SCC(=O)Nc4cccc(Cl)c4C)nnc(C)n32)o1	u	x	n	u	n	n
O=C1CC(SCc2nc3ccccc3[nH]2)C(=O)N1c1cccc(Cl)c1 (stereo not drawn)	u	n	n	13µM	x	n
N#CC(=C1C=CC(=NO)C(Cl)=C1)c1ccccc1	0.65µM	-98	n	1.3µM	x	11µM
CCN(CC(=O)NCc1cccs1)C(=O)c1ccc(S(=O)(=O)N(C)c2ccccc2)cc1	u	n	n	u	n	n
Cc1[nH]c2ccccc2c1C(=O)C(=O)Nc1ccc2c(c1)OCO2	n	n	n	u	n	n
CCn1cc(CCC(=O)NC2CCCC2)c2ccccc21	n	n	n	n	x	n
O=C(Nc1ccc(N2CCOCC2)cc1)c1cn2ccccc2n1	13µM	n	n	10µM	n	n
COc1ccc(C(=O)COC(=O)c2ccc3c(c2)OCCO3)c(OC)c1	n	n	n	u	n	n
O=C(Nc1ncc(Cc2cccc(Cl)c2)s1)c1cccs1	u	n	n	u	n	u
SMILES	TDP1 cell CPT	IL-1B inflam inh	HepG2 tox	TDP1 cell noCPT	TDP1 inh	TGFb inhibitor
O=C(Nc1ccc(Cl)cc1)Nc1ccc(N2CCOCC2)cc1	u	n	n	18µM	n	n
Cn1nc(-c2ccc(Cl)cc2)c2cc(C(=O)N3CCN(c4ccccn4)CC3)sc21	5.8µM	n	n	5.8µM	n	n
COc1ccc(O[C@H]2C=C[C@@H](c3ccccc3)O[C@H]2COC(=O)CC/C(C)=N\OC[C@@H](C)[C@H](OCc2ccccc2)C(C)C)cc1	x	x	x	x	n[21 µM]	x
CCOc1ccc(CCNC(=O)c2cnc3c(-c4ccc(F)cc4)c(C)nn3c2C)cc1OCC	16µM	x	n	18µM	n	n
CC(NC(=O)CCCN1C(=O)CCn2nc(-c3cn(C)c4ccccc34)cc21)c1ccccc1 (stereo not drawn)	u	x	n	23µM	n	u
CCN1CCN(C(=O)c2ccc3c(c2)c(C)c(C)n3Cc2ccccc2)CC1	u	n	n	n	n	n
CCOc1ccccc1NC(=O)CSc1nnc(CNC(=O)c2ccccc2F)o1	n	n	n	n	n	n
CC1CCCC(NC(=O)NC(=O)CCl)C1C (stereo not drawn)	3.66µM	-62.9	n	3.66µM	n	u
CC(C)(C)c1nc(SCC(=O)Nc2nc3c(s2)CCCC3)c2ccccc2n1	15µM	n	n	12µM	n	n
COC(=O)N(/C=C/c1ccc(OC)cc1)CCc1ccc(OC)c(OC)c1	x	x	x	x	n[21 µM]	x
O=C(NCc1ccc2c(c1)OCO2)c1nc(S(=O)(=O)Cc2ccccc2F)ncc1Cl	4.1µM	-100	16µM	2.1µM	n	11µM
CCCCNC(=O)C1(C)CCN1C(=O)c1cc(OC)ccc1Br (stereo not drawn)	u	n	n	n	x	n
CCc1nn(CCCC(=O)NCc2ccc(OC(C)C)cc2)c(=O)c2cc3occc3n12	u	n	n	12µM	n	u
COc1ccc(-c2[nH]c(-c3ccc(F)cc3)nc2SCC(=O)Nc2ccc(OC)c(OC)c2)cc1	16.4µM	x	n	u	n	u
CN(C)c1nc2cc3c(cc2cc1CN(CC1CCCO1)C(=O)/C=C/c1cccs1)OCO3 (stereo not drawn)	n	x	x	n	x	x
